MITF primary: MITF inhibitors, primary screen, biochemical, AlphaScreen, human; actives 0.91% (n = 650,000); Microphthalmia-associated transcription factor (Homo sapiens), O75030; inhibition, % at 2.6 µM; AlphaScreen MITF homodimerization, bead proximity signal; in the data active = inhibition above about 50%
Target sequence (O75030 whole entry, looked up): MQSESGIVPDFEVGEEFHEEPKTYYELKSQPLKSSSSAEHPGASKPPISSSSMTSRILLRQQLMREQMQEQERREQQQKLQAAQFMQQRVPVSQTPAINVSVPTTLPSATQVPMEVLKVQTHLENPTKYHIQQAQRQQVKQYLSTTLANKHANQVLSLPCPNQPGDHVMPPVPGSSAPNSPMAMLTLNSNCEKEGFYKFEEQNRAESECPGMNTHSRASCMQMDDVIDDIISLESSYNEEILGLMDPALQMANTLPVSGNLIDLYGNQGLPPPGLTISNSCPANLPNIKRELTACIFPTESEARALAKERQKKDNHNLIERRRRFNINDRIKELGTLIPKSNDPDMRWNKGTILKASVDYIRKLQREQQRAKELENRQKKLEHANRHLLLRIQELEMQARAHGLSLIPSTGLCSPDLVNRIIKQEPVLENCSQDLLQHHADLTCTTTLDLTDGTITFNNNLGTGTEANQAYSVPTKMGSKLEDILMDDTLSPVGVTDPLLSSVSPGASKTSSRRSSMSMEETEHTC
TEAD-YAP inh: TEAD-YAP interaction inhibition, primary screen, TEAD-YAP interaction inhibitor project, luminescence, HEK-TIYL cells. TEAD-Gal4/YAP UAS-luciferase luminescence. inhibition, % at 9.12 µM. actives 1.4% (n = 640,000). AID 1259422, 2018; in the data active = inhibition above about 32%
FBW7 act: FBW7 E3 ligase activators, primary screen, biochemical, AlphaScreen, human | AlphaScreen FBW7–phospho-cyclin E peptide binding, activator screen | normalized activity (activation), % at 26.1 µM | actives 0.13% (n = 650,000) | AID 1259310, 2017; in the data active = normalized activity above about 1.9%;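 also: purified mutant Fbw7 with reduced substrate affinity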
GPR151 ag: activators of human GPR151, primary screen, cell-based, PathHunter beta-arrestin, luminescence; G-protein coupled receptor 151 (Homo sapiens), Q8TDV0; PathHunter beta-arrestin GPR151 cells; activation, % at 11.2 µM; actives 1% (n = 650,000); AID 1508602, 2020; in the data active = activation above about 4.9%
GPR151 conf act: GPR151 activators, triplicate retest, confirmation, cell-based, PathHunter beta-arrestin, luminescence; AID 1508609, 2020; shares compounds with GPR151 ag; 6,700 tested, under 10 active; GPR151 PathHunter beta-arrestin cells, 90 min; % of EA-reagent control over plate median; activation, % at 11.2 µM;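 active = mean percent activation across replicates above the confirmation screen cutoff of 4.91%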
GPR119 counter: GPR119 activators in beta-arrestin cells, counter-screen for GPR151 activator project, cell-based, PathHunter beta-arrestin, luminescence, triplicate; shares compounds with GPR151 ag; 90 min; 0 = compound-well median, 100 = enzyme-acceptor control; activation, % at 11.2 µM; actives 0.3% (n = 6,700); AID 1508611, 2020;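 active = mean percent activation in the counterscreen above 29.09%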;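 also: counterscreen on off-target GPR119 to flag nonselective hits from the GPR151 activator screen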
Numbers stand for hits; n = inactive; x = no result shown. Only some compounds are listed: those with a hit (about 3.5% of all), similar ones and a draw of the others.

SMILES | MITF primary | TEAD-YAP inh | FBW7 act | GPR151 ag | GPR151 conf act | GPR119 counter
CCOCCn1c(=NC(=O)CCS(=O)(=O)c2ccccc2)sc2cccc(F)c21 | n | n | n | n | x | x
COC(=O)N/N=C/c1c(C)[nH]c2ccc(C)cc12 | n | n | n | n | x | x
COC(=O)C(Cc1ccccc1)NC(=O)C(Cc1cnc[nH]1)NC(=O)OCc1ccccc1 (stereo not given) | n | n | n | 5.5 | n | n
COC(=O)CN(c1ccccc1OC)S(=O)(=O)c1ccc(OC)cc1 | n | n | n | 7.1 | n | n
N#C/C(=C\c1ccc(Br)c([N+](=O)[O-])c1)c1nn(-c2ccccc2)c(N)c1C#N | n | n | n | 4.9 | n | n
COc1cc(CNCCO)cc(Br)c1OCc1ccccc1 | n | n | n | n | x | x
COCCCN1C(=O)C(=O)/C(=C(\O)c2ccc(C)cc2)C1c1ccc(F)cc1 (stereo not given) | n | n | n | 7.6 | n | n
CCN1CCN(CCC(=O)Nc2ccccc2)CC1 | n | n | n | n | x | x
O=C(NC1Cc2ccccc2C1)c1ccc(OC2CCN(C(=O)C3CC3)CC2)cc1 | n | n | n | 8.1 | n | n
NC(=O)c1ccc(NC(=O)CSc2nnc(-c3ccc(Cl)cc3)n2N)cc1 | n | n | n | n | x | x
O=C(O)/C=C/C(=O)N(Cc1ccccc1)Cc1ccccc1 | n | n | n | 5.3 | n | n
CCCCNC(=O)/C(=C/c1ccccc1)NC(=O)/C=C/c1ccco1 | n | n | n | 17.5 | n | n
Cc1sc(NC(=O)CCl)nc1-c1ccc2c(c1)CCN2S(C)(=O)=O | n | n | n | n | x | x
CC(C)CC(=O)N1CCC(c2nc3c(nnn3Cc3cccc(F)c3)c(=O)[nH]2)CC1 | n | n | n | 5.6 | n | n
COC(=O)c1cccc(C(=O)N2CCC[C@@H]3CN(C(=O)C(C)C)CC[C@H]32)c1 | n | n | n | 7.1 | n | n
Cn1cccc1C(=O)NC(=O)COC(=O)c1ccc(S(=O)(=O)NCc2ccco2)cc1 | n | n | n | n | x | x
O=C(Nc1nnc(-c2cccc([N+](=O)[O-])c2)s1)c1cccs1 | n | n | n | 8.6 | n | n
O=C(NCc1cccnc1)c1cccc(Nc2ccc3ncccc3c2)n1 | n | n | n | 5.3 | n | n
COc1ccc(CN(C)CC(=O)Nc2ccc(C(N)=O)cc2)c(OC)c1OC | n | n | n | 5.0 | n | n
CCc1ccccc1NC(=O)c1ccc(F)c(S(=O)(=O)N2CCCCC2C)c1 (stereo not given) | n | n | n | 6.7 | n | n
CCOc1ccc(CN2CCc3nnc(CCNC(=O)C4CCOCC4)n3CC2)cc1 | n | n | n | n | x | x
Cc1cc(OCC(=O)Nc2ccc3oc(-c4ccc(F)cc4)nc3c2)cc(C)c1Cl | n | n | n | n | x | x
CC(C)(C)C1CCC(OC(=O)CCC(=O)N2CCCCC2)CC1 (stereo not given) | n | n | n | 11 | n | n
COc1ccc(C(=O)Nc2nn3c(-c4ccccc4C)nnc3s2)cc1 | n | n | n | n | x | x
COc1ccc(NC(=O)c2sc3nc4c(cc3c2N)C(=O)CCC4)cc1 | n | n | n | 10.1 | n | n
SMILES | MITF primary | TEAD-YAP inh | FBW7 act | GPR151 ag | GPR151 conf act | GPR119 counter
CN(Cc1ccccc1)Cc1cc(-c2ncccn2)ccc1O | n | n | n | n | x | x
CCn1ncc(CN2CCCC(N3CCN(c4ccccc4OC)CC3)C2)c1C (stereo not given) | n | n | n | n | x | x
Oc1ccc(-c2[nH]ncc2-c2cnn(-c3ccccc3)c2)c(O)c1O | n | n | n | n | x | x
COc1ccc(OC)c(-c2cc(Cl)c3c(c2)CC(CNC(=O)c2c(C)noc2C)O3)c1 (stereo not given) | n | n | n | n | x | x
CCCNC(=O)C(=O)NCCc1ccc(OC)c(OC)c1 | n | n | n | 6.2 | n | n
Cn1c(=O)c2ccccc2n(C)c1=S | n | n | n | 5.6 | n | n
C=CCOc1ccc2c(C(F)(F)F)cc(=O)oc2c1 | n | n | n | n | x | x
CCCC(=O)Oc1ccc(C2C(C(=O)OCC)=C(N)OC3=C2C(=O)CC(C)(C)C3)cc1 (stereo not given) | n | n | n | n | x | x
O=c1c2cnn(CCO)c2ncn1Cc1c(F)cccc1Cl | n | n | n | 6.6 | n | n
Cc1ccc(C2C3=C(CC(C)(C)CC3=O)Nc3c2c(=O)n(C)c(=O)n3C)cc1 (stereo not given) | n | n | n | 7.5 | n | n
O=C(Nc1cccc2nsnc12)c1cc(Br)ccc1NS(=O)(=O)c1ccc(Cl)cc1 | n | n | n | n | x | x
COc1ccc(C2=N/C(=C\c3cc(OC)ccc3OC)C(=O)O2)cc1 | n | n | n | n | x | x
O=C(O)CC(NC(=O)C12CC3CC(CC(C3)C1)C2)c1cccc([N+](=O)[O-])c1 (stereo not given) | n | n | n | 6.0 | n | n
Cc1csc(SCC(=O)Nc2ccc(F)c([N+](=O)[O-])c2)n1 | n | n | n | n | x | x
O=c1[nH]c(=O)n(CCC2=CCCCC2)c(O)c1C=NCCN1CCCCC1 | n | n | n | n | x | x
c1ccc(Nc2ccnc(N3CCc4ccccc4C3)n2)cc1 | n | n | n | n | x | x
Fc1ccc(C2=CC(c3ccccc3)n3nnnc3N2)cc1 (stereo not given) | n | n | n | n | x | x
CCCSc1ncnc2c1c(-c1ccccc1)cn2-c1cccc(F)c1 | n | n | n | 7.6 | n | n
COc1ccc(O[C@H]2C=C[C@@H](c3ccccc3)O[C@@H]2COC(=O)CC/C(C)=N/O[C@@H](C)CN2CCCCc3nc(C)c(C)cc32)cc1 | n | x | n | n | x | x
CC1=C(C(=O)Nc2ccccc2F)C(c2ccccn2)C2=C(CC(C)(C)CC2=O)N1 (stereo not given) | n | n | n | n | x | x
O=C1c2ccccc2C(=O)N1CCOc1ccc(Br)cn1 | n | n | n | 6.0 | n | n
CC(=O)Nc1ccc(Nc2cc(N3CCCC3CO)ncn2)cc1 (stereo not given) | n | n | n | 5.2 | n | n
CC(=O)N1CCC(c2[nH]ncc2-c2cc(C)no2)CC1 | n | n | n | n | x | x
CC1(C)[C@@H](O)CC[C@]2(C)[C@H]3C(=O)C=C4[C@@H]5C[C@@](C)(C(=O)O)CC[C@]5(C)CC[C@@]4(C)[C@]3(C)CC[C@@H]12 | n | n | n | n | x | x
Cc1ccc(NC(=O)c2cccc(N3C(=O)c4cccc([N+](=O)[O-])c4C3=O)c2)cc1 | n | n | n | n | x | x
Cc1cccc(N(CCCN2C(=O)c3cccc4cccc(c34)C2=O)C(=O)c2cccs2)c1 | n | n | n | 5.7 | n | n
CCCCCCCC(=O)N/N=C/c1ccccc1OC | n | n | n | 16.8 | n | n
Cc1cc(C(=O)NCC2CCCN(Cc3ccc(N4CCNC4=O)cc3)C2)no1 (stereo not given) | n | n | n | n | x | x
COc1ccc(C(=O)N2CCNC(=O)C2CC(=O)Nc2ccc(C)c(C)c2)cc1 (stereo not given) | n | n | n | 5.6 | n | n

Screening data: PubChem BioAssay, The Scripps Research Institute Molecular Screening Center
